Test results reported in the supplement of paper PMC8253809.
Values joined by “and” are separate entries in the source; they are usually repeats but may differ in a detail not shown here. Equal entries are not always repeated.

What was measured:
Test in all cases: growth inhibition (% activity, log2 RLU normalised to DMSO / staurosporine); higher = more growth inhibition
Settings in all cases: 33 µM
DIPGX29 = system: DIPGX29 (H3.3 K27M diffuse intrinsic pontine glioma line)
Method in brief: (§1)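 Approved drugs, at a single final concentration of about 33 μM, were applied in triplicate to pHGG cell lines and H9-derived neural stem cells for 7 days at 37 °C, 5% CO2. The growth-inhibition value is the replicate median of log2-transformed CellTiter-Glo luminescence normalised per plate to % activity between solvent and positive control wells.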

DIPGX37 = system: DIPGX37 (H3.3 K27M diffuse intrinsic pontine glioma line)
Method in brief: as §1

DIPGX7 = system: DIPGX7 (H3.3 K27M diffuse intrinsic pontine glioma line)
Method in brief: as §1

DIPGX9 = system: DIPGX9 (diffuse intrinsic pontine glioma line)
Method in brief: as §1

HGGX39 = system: HGGX39 (paediatric high-grade glioma line)
Method in brief: as §1

HGGX6 = system: HGGX6 (H3.3 G34R paediatric high-grade glioma line)
Method in brief: as §1

HNSC = system: HNSC
Method in brief: as §1

SUDIPGIV = system: SUDIPGIV (diffuse intrinsic pontine glioma line)
Method in brief: as §1

SUDIPGVI = system: SUDIPGVI (diffuse intrinsic pontine glioma line)
Method in brief: as §1

SUDIPGXIII = system: SUDIPGXIII (diffuse intrinsic pontine glioma line)
Method in brief: as §1

Row | Structure (SMILES) | growth inhibition (DIPGX29) | growth inhibition (DIPGX37) | growth inhibition (DIPGX7) | growth inhibition (DIPGX9) | growth inhibition (HGGX39) | growth inhibition (HGGX6) | growth inhibition (HNSC) | growth inhibition (SUDIPGIV) | growth inhibition (SUDIPGVI) | growth inhibition (SUDIPGXIII)
1 | CC1(C)Cc2c(-c3ccccc3)c(-c3ccc(Cl)cc3)c(CC(=O)O)n2C1 | 1.89% | 3.9% | 3.38% | 1.48% | 2.51% | -0.994% | 8.73% | 1.41% | 1.99% | 1.12%
2 | COc1cc2nc(N(C)CCCNC(=O)C3CCCO3)nc(N)c2cc1OC (stereo not given) | 0.0156% | 1.16% | -0.0243% | 0.217% | -0.734% | 1.08% | -0.343% | -0.994% | 1.28% | 1.78%
3 | COc1ccccc1OCC(O)COC(N)=O (stereo not given) | -0.505% | 1.65% | 0.111% | 0.273% | 0.0917% | 1% | -1.62% | -1% | 0.561% | -0.184%
4 | COc1ccc(-n2nc(C(N)=O)c3c2C(=O)N(c2ccc(N4CCCCC4=O)cc2)CC3)cc1 | -1.17% | -0.875% | 0.291% | 0.547% | 1.79% | 1.04% | -3.66% | -1.21% | 1.14% | 0.63%
5 | O=C(O)[C@H](CC(=O)N1C[C@H]2CCCC[C@H]2C1)Cc1ccccc1 | 0.852% | -5.28% | 0.289% | 1.86% | 1.09% | 0.619% | 1.48% | 1.74% | 1.16% | -1.34%
6 | CCN1CCN(c2cc(-c3ccc(F)cc3)c3c(n2)CCCCCC3)CC1 | 9.89% | 1.2% | 21.9% | 4.47% | 10.1% | 0.894% | 5% | 4.82% | 4.25% | 2.42%
7 | Nc1ncn(C2OC(CO)C(O)C2O)c(=O)n1 (stereo not given) | 3.4% | -0.711% | 5.91% | 7.54% | 4.31% | 1.61% | 55.5% | 16.7% | 0.0997% | -1.9%
8 | CN(C/C=C/C#CC(C)(C)C)Cc1cccc2ccccc12 | -0.633% and -1.72% | -0.939% and -0.818% | -1.38% and -1.19% | 0.275% and -0.829% | 1.78% and -1.01% | 0.104% and -1.17% | -0.321% and -4.36% | -0.307% and 0.598% | 1.93% and -1.67% | -1.07% and -1.51%
9 | NS(=O)(=O)c1cc2c(cc1C(F)(F)F)NC(Cc1ccccc1)NS2(=O)=O (stereo not given) | -1.42% | 2.24% | -1.56% | -0.0939% | -0.621% | 1.26% | -0.523% | -1.96% | 0.355% | 0.995%
10 | CC1=C(CC(=O)O)c2cc(F)ccc2/C1=C\c1ccc([S+](C)[O-])cc1 (stereo not given) | 1.11% | 1.67% | 0.000497% | 0.866% | 0.763% | 2.31% | -0.224% | 0.82% | 2.02% | 0.292%
11 | Nc1cccc2c1C(=O)N(C1CCC(=O)NC1=O)C2=O (stereo not given) | 0.275% | 2% | 0.718% | -0.934% | -1.86% | -0.402% | 0.283% | -0.313% | 0.743% | -1.19%
12 | CNCCc1ccccn1 | 0.924% | 1.45% | 1.21% | 1.11% | 2.84% | 1.49% | 1.31% | 1.96% | 4.33% | -0.14%
13 | CCCN(CCC)S(=O)(=O)c1ccc(C(=O)O)cc1 | -1.26% | 2.49% | 0.672% | 0.0871% | 1.02% | -3.52% | 8.98% | 1.56% | -6.21% | 0.262%
14 | O=C([O-])c1ccccc1O.[Na+] | 1.02% | 2.5% | 2.56% | 1.21% | 1.15% | -1.22% | 28.2% | 1.6% | -4.02% | 0.791%
15 | Cc1ccc(C(=O)c2ccc(CC(=O)O)n2C)cc1 | -0.189% | -0.055% | 0.146% | 0.57% | 0.449% | -0.641% | 2.18% | -4% | 1.82% | -0.302%
16 | Cc1ccc(N(CC2=NCCN2)c2cccc(O)c2)cc1 | -5.09% | -4.29% | -2.56% | -2.27% | -2.42% | -3.2% | 1.6% | -4.67% | -4.28% | -1.14%
17 | O=C(O)Cc1cc(I)c(Oc2ccc(O)c(I)c2)c(I)c1 | 1.55% | 4.31% | 0.436% | 0.952% | 2.17% | 1.33% | -1.43% | 3.33% | 2.21% | -14.4%
18 | CC1(C(=O)O)CCC2(C)CCC3(C)C(=CC(=O)C4C5(C)CCC(OC6OC(C(=O)O)C(O)C(O)C6OC6OC(C(=O)O)C(O)C(O)C6O)C(C)(C)C5CCC43C)C2C1 (stereo not given) | -2.43% | 0.376% | -1.5% | -0.788% | -1.63% | -0.137% | -2.93% | -1.58% | -3.15% | 0.0626%
19 | COc1cc2/c(=N/c3ccc(Br)cc3F)nc[nH]c2cc1OCC1CCN(C)CC1 | 11.5% | 2.67% | 4.34% | 7.45% | 11.1% | 10.7% | 9.55% | -1.09% | -4.91% | 0.39%
20 | CCCc1nc(C(C)(C)O)c(C(=O)OCc2oc(=O)oc2C)n1Cc1ccc(-c2ccccc2-c2nnn[nH]2)cc1 | -1% | 0.0168% | -0.622% | 0.493% | -1.5% | -3.62% | 12.4% | -1.28% | -2.12% | -2.02%
21 | Nc1nc2ccc(OC(F)(F)F)cc2s1 | 2.99% | 4.46% | 3.41% | 4.59% | 2.04% | 2.46% | 4.46% | -0.776% | 2.57% | 1.66%
22 | O=C1N=C(O)NC1(c1ccccc1)c1ccccc1 | 0.482% and -0.485% | 2.42% and 3.19% | 1.26% and 0.465% | 0.659% and -0.0101% | 1.57% and 1.18% | 2.58% and 1.56% | 0.737% and -1.81% | -0.112% and -1.42% | 1.87% and 2.15% | -17.1%
